Experimental findings from PubChem BioAssay AID1851 (National Center for Advancing Translational Sciences (NCATS), 2009) are described below.

Where “and” joins values, the source holds several entries; their conditions need not be identical. Equal entries are not always repeated. Out of some 16,000 compounds screened, about 5,700 (36%) were called active. Inconclusive results (about 24%) are left out. The list shows a part of the results. Unmarked numbers belong to inactive results. The call rests on the fitted dose curve; in most records, active means well fitted curve in the direction sought with a large enough effect; inconclusive means small, poorly fitted or top-dose-only effect, or effect the other way; inactive means no such curve, though single readings can be large or run the other way.
On the % scale 0 is the no-effect control and ±100 the full control effect.

For this experiment, the target named is Cytochrome P450 1A2 (Homo sapiens) (UniProt P05177). As to the kind of experiment: Cytochrome panel assay with activity outcomes. Conditions: recombinant CYP, pro-luciferin dealkylation, luminescence, p450-cyp1a2; series mostly up to 57.1 µM; activity, negative = inhibition: at the top concentration.
Sequence of Cytochrome P450 1A2 (Homo sapiens) (P05177 whole entry, looked up): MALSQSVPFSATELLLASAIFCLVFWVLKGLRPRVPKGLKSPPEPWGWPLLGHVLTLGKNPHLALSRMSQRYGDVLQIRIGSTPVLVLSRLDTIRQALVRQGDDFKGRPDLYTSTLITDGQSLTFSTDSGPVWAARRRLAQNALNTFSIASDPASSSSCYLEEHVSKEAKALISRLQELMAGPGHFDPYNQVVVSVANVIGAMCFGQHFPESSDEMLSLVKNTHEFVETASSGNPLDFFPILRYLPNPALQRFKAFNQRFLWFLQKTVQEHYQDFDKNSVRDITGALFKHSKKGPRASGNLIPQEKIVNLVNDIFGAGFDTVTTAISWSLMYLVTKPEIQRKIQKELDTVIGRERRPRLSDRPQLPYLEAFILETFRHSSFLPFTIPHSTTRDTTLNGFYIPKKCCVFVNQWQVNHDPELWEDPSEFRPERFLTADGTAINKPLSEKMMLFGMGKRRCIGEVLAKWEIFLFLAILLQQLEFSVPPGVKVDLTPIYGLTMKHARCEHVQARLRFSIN
In the case of `N[C@@](CCc1ccccc1)(C(=O)O)c1ccccc1`, the activity, negative = inhibition was -9.59% [at 11.4 µM].

With `C[C@H](CN(C)C)C(O)(c1ccccc1)c1ccccc1`, the “activity, negative = inhibition” value is 5.76% [at 11.4 µM]. What is called AC50 is the concentration giving half of the maximal activity seen. Turning to `CCC(C)c1ccc(Nc2ncccc2C#N)cc1` (configuration not stated), the AC50 was 5.01 µM (active). As for `O=C(Nn1cnc2ccccc2c1=O)c1ccc(F)cc1Cl`, the “activity, negative = inhibition” value was -11.4%. Still for that read-out and setting: the same measure for `CC1(C)CC(=O)C2=C(C1)N(c1ccc(F)cc1)C(N)=C(C#N)C2c1cccs1` (configuration not stated): 8.01%. Consider `O=C(OCc1ccccc1)/C(=C/c1ccc(Cl)cc1)NC(=O)c1ccccc1Cl`, for which the AC50 was 0.891 µM (active). On to `Nc1c2c(nc3ccccc13)CCC[C@H]2O`, for which the AC50 was 10 µM (active).

On to `CN(C)Cc1ccccc1-c1ccc2ncnc(N(C)Cc3ccco3)c2c1`, for which the AC50 is 2 µM (active).

Consider `Cc1cccc(NC(=S)c2nc3ccccc3s2)c1`, for which the AC50 is 1.12 µM (active).

As to `c1ccc2sc(N3CCN(Cc4ccc5c(c4)OCO5)CC3)nc2c1`, the AC50 is 1 µM (active). Take `CSc1nnnc2ccccc12`: the AC50 is 3.16 µM (active). For `CSc1ccc2nnc(-c3cccc(F)c3)n2n1`, the AC50 is 3.16 µM (active). For `Cn1ccnc1C[C@@](C)(O)c1ccccc1`, the “activity, negative = inhibition” value is -14.2% [at 11.4 µM]. `CC1Cc2ccccc2N1Cc1nc2cc(C(F)(F)F)ccc2c(=O)[nH]1` (configuration not stated): the AC50 is 3.55 µM (active).

As for `Cc1ccc(C2=C(Cl)C(=O)C(c3ccc(C)cc3)=C(Cl)C2=O)cc1`, the activity, negative = inhibition is -16.9% [at 2.29 µM].

As for `COc1ccccc1-c1ccc2ncnc(N(C)C)c2c1`, the AC50 was 1.26 µM (active). Turning to `Nc1nc(-c2ccccc2)c(-c2ccccc2)s1`, the AC50 was 2.82 µM (active). In the case of `CCO[C@H](c1cc(OC)cc([N+](=O)[O-])c1OC)[C@H](C)/C=C\CC(=O)OC`, the activity, negative = inhibition was 1.93% [at 11.4 µM].

In the case of `O=C(C1CCCCC1)N1CC(=O)N2CCc3ccccc3[C@@H]2C1`, the AC50 was 10 µM (active). In the case of `COC(=O)c1ccc(C(=O)OC)c(NC(=S)N2CCN(c3ccccc3)CC2)c1`, the AC50 was 4.47 µM (active).

For `Nc1ccccc1C#Cc1ccccc1`, the AC50 was 501 nM (active) and 1.58 µM (active). Consider `Cc1noc(C)c1C(=O)N1CCC[C@@]2(CCN(C(=O)Nc3cccc(F)c3)C2)C1`, for which the “activity, negative = inhibition” value was -14.5%. Same read-out and setting: the same measure for `COc1ccc2c(c1)CCCC21NC(=O)N(CC(N)=O)C1=O` (configuration not stated): -4.43%. With `COc1ccc(-c2cc(C(=O)NCc3cccnc3)no2)cc1OC`, the AC50 is 20 µM (active). For `O=C(N/N=C1/C[C@@H](O)[C@@H](O)[C@@H]2[C@@H]3C(=O)N(Cc4ccccc4)C(=O)[C@H]3CC[C@H]12)OCc1ccccc1`, the activity, negative = inhibition is -7.17% [at 11.4 µM]. As for `NC(N)=N/N=C(\c1ccc(Cl)cc1)C1CC1`, the AC50 was 0.794 µM (active). For the molecule `O=C(c1ccco1)N1CCC[C@@]2(CCN(C(c3ccccc3)c3ccccc3)C2)C1`, the AC50 is 25.1 µM (active). Consider `COC(=O)[C@H](CCSC)NC(=O)C/C=C\[C@@H](C)CO`, for which the “activity, negative = inhibition” value was 2.44% [at 11.4 µM]. For `COC(=O)N1CCC2(CC1)CCN(c1ccccn1)CC2`, the “activity, negative = inhibition” value was 2.64%. Take `O=C(c1cc(C(F)(F)F)cc(C(F)(F)F)c1)N1CCC2(CC1)CCN(c1ccccn1)CC2`: the “activity, negative = inhibition” value was -13.7%.

On to `Cc1cccc(NC(=O)c2cc(N3C(=O)CCC3=O)ccc2Cl)n1`, for which the “activity, negative = inhibition” value was -29.7%. Regarding `COc1cc(C2SCCCCCCCCCCSC(c3ccc(O)c(OC)c3)SCCCCCCCCCCS2)ccc1O` (configuration not stated), the “activity, negative = inhibition” value is -6.91% [at 2.29 µM]. On to `COc1cc(-c2nc3ccccn3c2/N=C/c2ccccc2)ccc1O`, for which the AC50 was 3.16 µM (active). Take `COC(=O)NCC(c1cccnc1)N1CCN(c2ccccc2OC)CC1` (configuration not stated): the “activity, negative = inhibition” value is -22.4%. For `O=C(c1cccc(F)c1)N1CCC2(CC1)CN(Cc1ccccc1)C2`, the “activity, negative = inhibition” value was -5.98%. In the case of `CN(C)c1ncc2ncc(=O)n(Cc3cccs3)c2n1`, the AC50 is 1.58 µM (active). Same read-out and setting: with `O=C(NC(=S)Nc1ccc2c(c1)OCO2)c1ccccc1` the figure was 2.82 µM (active).

With `Cc1ccc(SCCNC(=S)Nc2ccc(C)c(C)c2)cc1`, the AC50 is 11.2 µM (active). Turning to `CCOC(=O)c1c(CC(C)C)csc1NC=O`, the AC50 is 0.224 µM (active). On the same count and under the same terms, the same measure for `c1ccc(CNc2ncnc3ccc(-c4ccc5c(c4)OCO5)cc23)cc1`: 0.2 µM (active).

`CCC(C(=O)NC(C)(C)C)N(C(=O)Cn1nnc(-c2cccs2)n1)c1cnc2ccccc2c1` (configuration not stated): the “activity, negative = inhibition” value is -18.4%. As for `CCOC(=O)Cc1csc(NC(=O)c2ccc(S(=O)(=O)N3CCCCC3)cc2)n1`, the AC50 was 15.8 µM (active).

`CN(CC(=O)O/N=C(\N)c1ccccn1)S(=O)(=O)c1ccccc1`: the “activity, negative = inhibition” value was -9.06%. As to `CCc1cc2c(nc1CC)CCN(CC/C(C)=N/O[C@@H](C)c1cn([C@@H]3COC[C@@H]3O)nn1)C2`, the activity, negative = inhibition is -1.13% [at 11.4 µM]. On the same count and under the same terms, with `CN(C)C(=O)N1CCCC(C(=O)NCCc2ccccc2)C1` (configuration not stated) the figure was 8.15%. In the case of `Cn1c(=O)c2c(nc(Cl)n2Cc2ccc(Cl)c(Cl)c2)n(C)c1=O`, the AC50 is 12.6 µM (active).

For `CC(O)CN(CCC(N)=O)CCC(N)=O` (configuration not stated), the “activity, negative = inhibition” value is 6.43%. For `COC(=O)[C@@]1(Cc2ccc(F)cc2)[C@H]2c3cc(C(=O)N(C)C)n(Cc4ccc(C)o4)c3C[C@H]2CN1C(=O)c1ccccc1`, the “activity, negative = inhibition” value was -12.5%. Consider `COc1ncc2nc(CCc3ccccc3)c(=O)n(C)c2n1`, for which the concentration at half-maximal activity (AC50) was 5.01 µM (active). Regarding `CC1(C)[C@@H]2CC[C@]1(C)[C@@H](OC(=O)/C=C\c1ccccc1)C2`, the activity, negative = inhibition was -3.39% [at 2.29 µM]. Same read-out and setting: with `Cn1c(=O)c2[nH]c([C@@H]3CC(=O)C[C@H](c4nc5c([nH]4)c(=O)n(C)c(=O)n5C)N3)nc2n(C)c1=O` the figure was -18.2% [at 2.29 µM]; with `COC(=O)N1CC(=O)N(OC)C1c1ccc(Cl)cc1Cl` (configuration not stated), -9.57%. As for `CN1CCC2(CC1)CCN(C(=O)c1ccncc1)CC2`, the “activity, negative = inhibition” value is 0.859%. Regarding `CC[N+](CC)(CC)CCOc1cccc(OCC[N+](CC)(CC)CC)c1OCC[N+](CC)(CC)CC`, the “activity, negative = inhibition” value is 10.9%. Still for that read-out and setting: the same measure for `COC(=O)C1CSC(C(=O)OC)N1C(=O)Nc1c(C)cccc1C` (configuration not stated): -18.8%. With `CO/N=C/c1ccc(N2CCN(C(=O)c3ccc(Cl)cc3Cl)CC2)c([N+](=O)[O-])c1`, the “activity, negative = inhibition” value was -16.1%. On the same count and under the same terms, the same measure for `Nc1nc(N)nc(CCCc2nc(N)nc(N)n2)n1`: -16.3% [at 11.4 µM]. With `COc1ccc(-n2c(=O)c(-c3cccc(Cl)c3)nc3cncnc32)cc1`, the AC50 was 1 µM (active).

`Cc1nn(CC(=O)NCc2ccccc2)c(C)c1[N+](=O)[O-]`: the “activity, negative = inhibition” value was -4.08%. On the same count and under the same terms, the same measure for `O=c1[nH]c(=S)[nH]nc1Cc1ccccc1`: -3.25%; for `O=S(=O)(O)c1cc(O)c2c(N=Cc3ccccc3O)cc(S(=O)(=O)O)cc2c1`: -23.7% [at 2.29 µM]. Consider `C#CCCCO/N=C1/C[C@@H](O)[C@@H](O)[C@@H]2[C@@H]3C(=O)N(C[C@@H]4CCCO4)C(=O)[C@H]3CC[C@H]12`, for which the activity, negative = inhibition is -2.74% [at 11.4 µM].
